# Experimental data as given in PubChem BioAssay (Tox21).
# “And” between values parts separate entries of the source, which are not always exact repeats. Equal values may be shown once. Some structures have more than one record in an assay (separate samples or runs), and their calls can disagree. The source made the active and inactive calls. Entries that show only a call come without a potency. Calls follow the shape of the full dose curve.
# Molecular target: Muscarinic acetylcholine receptor M1 (Homo sapiens) (UniProt P11229)
# Sequence (P11229 whole entry, looked up): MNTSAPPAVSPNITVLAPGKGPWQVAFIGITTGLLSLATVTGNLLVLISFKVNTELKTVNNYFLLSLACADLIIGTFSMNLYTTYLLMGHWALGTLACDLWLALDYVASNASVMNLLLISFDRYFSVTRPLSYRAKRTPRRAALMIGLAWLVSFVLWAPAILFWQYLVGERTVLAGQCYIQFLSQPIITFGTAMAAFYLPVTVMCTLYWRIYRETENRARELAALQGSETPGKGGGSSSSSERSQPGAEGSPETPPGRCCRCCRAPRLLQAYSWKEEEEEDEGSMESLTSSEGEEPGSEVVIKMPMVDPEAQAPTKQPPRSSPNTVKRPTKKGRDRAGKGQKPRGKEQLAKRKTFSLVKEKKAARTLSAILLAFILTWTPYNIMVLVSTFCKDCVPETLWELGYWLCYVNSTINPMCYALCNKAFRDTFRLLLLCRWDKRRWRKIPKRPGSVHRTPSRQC
# Assay: Cholinergic receptor muscarinic 1 (CHRM1) small molecule agonists, cell-based qHTS assay (AID 1963589); also: nearly all actives have a fitted effect of over 35% in size
# Conditions: CHRM1-CHO cells, agonist mode, calcium flux fluorescence; series mostly up to 76.8 µM
# From the text: National Center for Advancing Translational Sciences [NCATS]
# Division of Preclinical Innovation [DPI]
# U.S. Environmental Protection Agency [EPA]
# National Institutes of Environmental Health Sciences [NIEHS]
# National Toxicology Program [NTP]
# U.S. Food and Drug Administration [FDA]
# The CHRM1 is a muscarinic receptor. This receptor plays a crucial role in learning and memory processes and has long been identified as a promising therapeutic target for the improvement of cognitive decline in Alzheimer's disease (AD). The CHRM1-CHO cell line stably expressing human muscarinic acetylcholine receptor M1 (CHRM1) can be used for screening agonists and antagonists of interactions between CHRM1 and its ligands. The CHRM1-CHO Calcium Flux Assay is a homogeneous fluorescence-based assay for detecting the intracellular calcium level using FDSS kinetic plate reader system.
# CHRM1-CHO cells were dispensed at 1000 cells/3uL/well in 1536-well black-clear bottom plates using a Multidrop Dispenser. After the assay plates were incubated at a 37 C/5% CO2 incubator for 18 h, 3 uL of Dye Loading Buffer was transferred to the assay plate by a Flying Reagent Dispenser. The assay plates were incubated at 37 C for 1h. For agonist mode, 23 nL of compounds dissolved in DMSO, positive controls or DMSO only was transferred to the assay plate by a pin tool. […] Each test compound was measured at 15 concentrations in three independent runs.
# Potency is read from the fitted curve at half-maximal effect.
row,Compound,Potency
1,CC(C)CC(=O)OCc1ccccc1,inactive
2,O=C1OC(=O)c2ccc3c4c(ccc1c24)C(=O)OC3=O,inactive
3,CCCSSCCC,inactive
4,CC(=O)OCCCc1ccccc1,inactive
5,CCCCCCCCCOCC1CO1 (stereo not given),inactive
6,C1=COCCC1,inactive
7,Cc1cccc(C)c1[N+](=O)[O-],inactive
8,Nc1cccc2c1CN(C1CCC(=O)NC1=O)C2=O (stereo not given),inactive
9,ON=C1CCCCC1,inactive
10,Cc1cc(O)c(Cl)cc1C,inactive
11,CC(CCC(=O)O)C(=O)O (stereo not given),inactive
12,CN(C)C(=O)Oc1ccc[n+](C)c1,inactive
13,C=C(C)C(=O)OCCNC(C)(C)C,inactive
14,CCCCOCCOCCOC(=O)CCCCC(=O)OCCOCCOCCCC,inactive
15,c1ccc(CCc2ccccc2)cc1,inactive
16,NCCOCCN,inactive
17,CC(=O)N[C@@H](Cc1ccc(O)cc1)C(=O)O,inactive
18,C[C@H]1C[C@H](O)c2ccsc2S1(=O)=O,inactive
19,C=Cc1ccccn1,inactive
20,CCC1CCCCC1,inactive

row,Compound,Potency
1,CCOc1ncc(F)c(=O)[nH]1,inactive
2,COc1cccc(OC)c1,inactive
3,Cn1cc(S(C)=O)c(=O)c2ccc(F)cc21 (stereo not given),inactive
4,CCCCCCCCO[C@@H]1O[C@H](CO)[C@@H](O)[C@H](O)[C@H]1O,inactive
5,CCCCCCCCCCCCCCCCCC(=O)OCC(CC)CCCC (stereo not given),inactive
6,CC(C)(C)OC(=O)c1cccc(N)c1,inactive
7,COC(=O)c1c(Cl)c(Cl)c(C(=O)OC)c(Cl)c1Cl,inactive
8,C=CCOCC(O)CO (stereo not given),inactive
9,COc1cc(/C=C/C(=O)O[C@H]2CC[C@]34C[C@]35CC[C@]3(C)[C@@H]([C@H](C)CCC=C(C)C)CC[C@@]3(C)[C@@H]5CC[C@H]4C2(C)C)ccc1O,inactive
10,CCCCCC1CCCC(=O)O1 (stereo not given),inactive
11,CCCCN(CCCC)CCCCCCN(CCCC)CCCC,inactive
12,NCCO,inactive
13,O=C1OC2(c3ccccc31)c1cc(Br)c(O)c(Br)c1Oc1c2cc(Br)c(O)c1Br,19.8 µM (active) and 22.5 µM (active) and 21.3 µM (active)
14,CC(=O)NC(Cc1ccccc1)C(=O)O (stereo not given),inactive
15,Nc1ccccc1N,56.2 µM (active) and inactive
16,CCOCCOC(=O)/C=C/c1ccc(OC)cc1,inactive
17,COC(=O)CC(C(C)=O)C(=O)OC (stereo not given),inactive
18,O=C(O)C1CCC(C(=O)O)CC1 (stereo not given),inactive
19,CCCCN=C(N)N=C(N)N,inactive
20,O=C(c1ccccc1O)c1ccccc1O,inactive
